Assay outcomes (PubChem)
Hits are enriched below; roughly 10% of the tested compounds scored in any of these assays.
JMJD2A Tudor: inhibitors of human JMJD2A Tudor domain; O75164; AlphaScreen JMJD2A-Tudor / H3K4me3 peptide binding; Potency, µM (series often up to 114 µM), for the others: at the top dose activity change, negative = inhibition, hits mostly inhibitors; hit rate 4.4% among 390,000; note: % is set by controls: 0 for no effect and ±100 for the full control effect; nearly all actives have a fitted effect of over 50% in size
HP1b binding inh: blocks HP1-beta chromodomain binding to methylated histone tails; P83916; AlphaScreen HP1-beta / biotin-H3K9me3 peptide binding; Potency, µM (highest dose often 114 µM), for inactives: at the top dose activity change, negative = inhibition, actives largely listed as inhibitors; hit rate 0.56% among 390,000; note: nearly all actives have a fitted effect of over 70% in size
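Compound inhibition of the preformed complex between 50 nM HP1-beta and 50 nM biotinylated H3K9me3 peptide was read by AlphaScreen. Buffer was PBS pH 7.4 with 0.01% Tween-20. Incubations ran 30 min at room temperature, with 10 ug/mL donor/acceptor beads.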
G9a inh: blocks human histone lysine methyltransferase G9a | Q96KQ7 | G9a H3K9 monomethylation, AlphaScreen, 2 h | Potency, µM (highest dose often 102 µM), for inactives: at the top dose activity, negative = inhibition, hits mostly inhibitors | hit rate 8.8% among 350,000 | AID 504332; note: % is set by controls: 0 for no effect and ±100 for the full control effect; nearly all actives have a fitted effect of over 75% in size
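Chemiluminescent proximity detection of H3K9 monomethylation, read after 10 min bead incubation in the dark. Reaction: 20 nM G9a, 500 nM biotin-H3K9 peptide, 20 uM SAM cofactor, 2 h, room temperature, following 15 min enzyme-compound preincubation.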
L3MBTL1 inh: inhibitors of human L3MBTL1; Q9Y468; AlphaScreen L3MBTL1–H3K9me1 peptide binding; Potency, µM (series often up to 57.1 µM), for inactives: top-dose activity, negative = inhibition, hits mostly inhibitors; hit rate 0.66% among 230,000; note: % is set by controls: 0 for no effect and ±100 for the full control effect; nearly all actives have a fitted effect of over 60% in size
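Displacement of a biotinylated histone H3(1-15) peptide monomethylated at Lys9 (75 nM) from L3MBTL1 (50 nM) was measured by AlphaScreen after a 30 min room-temperature compound incubation; cefsulodin titration served as intraplate control.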
BAZ2B inh: blocks human BAZ2B; Q9UIF8; AlphaScreen BAZ2B-H3K14Ac peptide displacement; Potency, µM (titrated, usually from 114 µM), for the others: top-dose activity change, negative = inhibition, usual class: inhibitors; hit rate 4.4% among 360,000; AID 504333; note: % is set by controls: 0 for no effect and ±100 for the full control effect; nearly all actives have a fitted effect of over 60% in size
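In this displacement format the biotinylated H3(5-23) peptide acetylated at Lys14 serves as ligand at 50 nM, with BAZ2B at 50 nM in PBS pH 7.4 containing 0.01% Tween-20. Donor and acceptor beads are 10 ug/mL final.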
GLS inh: blocks human kidney-isoform glutaminase activity; GLS enzymatic activity, qHTS titration; Potency, µM (series often up to 45.5 µM), without a hit: at the highest dose activity change, negative = inhibition, actives largely listed as inhibitors; O94925; hit rate 0.21% among 410,000; note: % is set by controls: 0 for no effect and ±100 for the full control effect
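hKGA; 45 mM KH2PO4 pH 8.2 + 0.02% Tween-20; cpd via pin tool; 1 mM Gln soln; GluOx/HRP/Amplex Red; RT 30 min; fluor. t0 & final.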
The depositor's hits bear a star; ? = inconclusive; . = no result given; [ ] = another dose, or the depositor's remark. Calls come from the whole dose curve; as a rule, active = well fitted curve in the direction sought with a large enough effect; inconclusive = small, poorly fitted or top-dose-only effect, or another doubt; inactive = no such curve, though single readings can be large; an effect the other way counts as inactive or inconclusive. Potency is the fitted concentration of half-maximal effect.

SMILES	JMJD2A Tudor	HP1b binding inh	G9a inh	L3MBTL1 inh	BAZ2B inh	GLS inh
COCCNC(=S)N/N=C/c1ccccc1C(=O)O	?	17%	8.9µM*	.	?	23%
O=C1NC(=Nc2ccccc2)S/C1=C\C=C\c1ccco1	50µM*	?	?	3.2µM*	25µM*	0%
CCOc1ccccc1OCCOc1ccccc1OC(C)C	71%	141%	115%	.	49%	-1%
COc1cc(NC(=O)c2cc3nc(-c4ccc(C)cc4)cc(C(F)(F)F)n3n2)cc(OC)c1OC	-19%	3%	-10%[59 µM]	.	-2%	14%
CC(=O)c1cccc(Nc2ncnc3c2cnn3C)c1	-12%	11%	0%[59 µM]	.	2%	-9%
COc1cc2c(cc1OC)CN(C(=O)/C=C/c1ccc([N+](=O)[O-])cc1)CC2	-29%	0%	50µM*	.	?	3%
CCCNS(=O)(=O)c1ccc(CCC(=O)N2CCCCC2)cc1	20µM*	?	16%[12.7 µM]	-3%	-1%	23%
Cc1cccc(N=Nc2cnc(N)s2)c1	45µM*	?	28µM*	-5%	?	-14%
O=S(=O)(NCc1ccccc1)c1ccc2[nH]c3c(c2c1)CCCCC3	?	1%	14µM*	.	-20%[57.1 µM]	-11%
Cc1[nH][nH]c(=O)c1C(c1cc2c(cc1Br)OCO2)c1c(C)[nH][nH]c1=O	-2%[11.4 µM]	27%	50µM*	.	-4%	-26%
COc1ccc2c(C)cc(=O)[nH]c2c1	-8%	48%	17%[59 µM]	.	4%	0%
O=C(O)c1cc([N+](=O)[O-])cc([N+](=O)[O-])c1N1CCN(c2cccc(C(F)(F)F)c2)CC1	-36%	-16%	56µM*	.	-36%	2%
OCCN1CCN(CC(O)COC(c2ccc(F)cc2)c2ccc(F)cc2)CC1 (configuration not stated)	7.1µM*	?	-14%	.	40µM*	0%
Cc1nn(CCc2n[nH]c(=S)n2-c2ccc(F)cc2)c(C)c1[N+](=O)[O-]	18µM*	13%	2.2µM*	.	5%	-1%
COc1ccc(Cn2c(CCC(=O)NCc3cccc(Cl)c3)nc3cccnc32)cc1	-1%	19%	-13%[59 µM]	.	-35%	-2%
Cc1ccc(CNS(=O)(=O)c2ccc3[nH]c4c(c3c2)CCCCC4)cc1	-15%	3%	-53%[59 µM]	.	-3%[57.1 µM]	2%
Nc1n[nH]c(N)c1N=Nc1ccccc1F	?	6%	-8%	.	?	5%
Cc1cccc(NC(=O)NNC(=O)c2ccc(C)c([N+](=O)[O-])c2)c1	-4%	42%	.	1%	1%	16%
Cc1ccc(S(=O)(=O)NCC(=O)N(CC(=O)NC(C)(C)C)Cc2ccc3c(c2)OCO3)cc1	-15%	?	22%	.	2%	8%
O=C(O)c1ccc2c(c1)C(=O)N([C@@H](Cc1ccc(O)cc1)C(=O)O)C2=O	-7%	.	8%[12.7 µM]	9%	-21%	.
Cc1cccc(C)c1Nc1nnc(SCc2cc([N+](=O)[O-])cc3c2OCOC3)s1	-32%	21%	50µM*	.	?	-1%
Cc1ccc2nc(C(=O)N3CCc4c([nH]c5ccccc45)C3c3ccccn3)cn2c1 (configuration not stated)	?	-21%	.	4%	-2%	-6%
COc1cccc(OC)c1OCCNC(C)(C)C	8.9µM*	-11%	.	4%	50µM*	6%
CCc1nnc2c(Nc3ccc(N(CC)CC)cc3C)nc3ccccc3n12	16µM*	?	18µM*	.	32µM*	3%
Nc1nnc(N)c2ccccc12	-19%	6%	-4%	-1%	-2%	-5%
SMILES	JMJD2A Tudor	HP1b binding inh	G9a inh	L3MBTL1 inh	BAZ2B inh	GLS inh
CCC(C)Sc1cc(-c2nc3ccc(C)cn3c2NCc2ccccc2)ccc1OC (configuration not stated)	56µM*	?	.	.	.	34%
Cc1ccc(C2=NS(=O)(=O)N(C)C(C(=O)Nc3ccc(F)cc3F)=C2)cc1	?	-17%	71µM*	-15%	-12%	-4%
COc1ccc(-c2nc3cnc(N4CCN(C)CC4)nc3n(-c3ccc(OC)cc3)c2=O)cc1	.	.	3%[0.501 µM]	.	.	.
O=C(O)c1ncc(-c2ccccc2)cn1	10µM*	?	8.9µM*	-13%	.	6%
COc1ccc(CC(=O)NCCN2CCOCC2)cc1	-13%	43%	7%	.	-2%	-1%
Oc1ccccc1N=Nc1nc(-c2ccccc2)c(-c2ccccc2)[nH]1	13µM*	32µM*	?	.	13µM*	23%
CCOc1cc(N2CCOCC2)c(OCC)cc1NC(=O)c1ccccc1C	?	-10%	?	4%[11.4 µM]	?	-3%
Cc1cc(C)cc(NC(=O)Cn2c3ncccc3c(=O)n2-c2ccc(C)c(C)c2)c1	29%	59%	26%[59 µM]	.	14%	2%
Cc1nn(-c2ccccc2)c(OC(=O)c2ccc(F)cc2)c1S(=O)(=O)c1ccccc1	?	3%	?	.	?	1%
CC(C)C(NS(=O)(=O)c1ccc2c(c1)oc(=O)n2C)C(=O)NCCc1ccc(Cl)cc1 (configuration not stated)	9%	39%	7%[59 µM]	.	6%[57.1 µM]	-8%
Cc1ccc(Nc2nnc(SC/C(O)=C(\C#N)c3nc4ccccc4[nH]3)s2)c(C)c1	-32%	2%	7.1µM*	-5%	5%	6%
CC(C)C1Nc2ccc(C(=O)NCc3ccco3)cc2NC1=O (configuration not stated)	0%	3%	79µM*	.	-3%	-21%
CC(=O)c1sc(NC(=O)CCNC(=O)c2ccco2)nc1-c1ccccc1	-18%	13%	8%[0.501 µM]	.	?	3%
NS(=O)(=O)c1cccc(NC(=O)COC(=O)Cc2ccc(S(=O)(=O)N3CCCCC3)s2)c1	-26%	38%	45µM*	-2%	?	-1%
COc1ccc(CN2CCN(C)CC2)cc1OCc1ccccc1	-20%	36%	?	.	-8%	-2%
Cc1ccc2c(C)c(C(=O)N3CCN(Cc4ccc5c(c4)OCO5)CC3)oc2c1C	-33%	0%	50µM*	.	?	4%
Cc1ccc(C(=O)NC(=S)Nc2c(C)ccc3nsnc23)cc1	-26%	3%	11µM*	-11%	-38%	0%
CCC(C)NCCCCOc1ccc(C)cc1[N+](=O)[O-] (configuration not stated)	3.5µM*	?	28%[0.501 µM]	2%	45µM*	5%
